# In the library only some 0.99% were active in any assay of this set; here they are far more common.
# WRN inhibitor: qHTS for Inhibitors of WRN Helicase; WRN helicase unwinding, fluorescent forked duplex, kinetic; Bifunctional 3'-5' exonuclease/ATP-dependent helicase WRN (Homo sapiens), Q14191; AID 651768, 2012; 360,000 tested, 0.46% active; Potency, µM (doses to about 114 µM), for the others: at the highest dose activity change, negative = inhibition, most hits filed as inhibitors; also: nearly all actives have a fitted effect of over 55% in size
#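 WRN at 20 nM final preincubated with compound 15 min at room temperature; reaction started with 100 nM fluorophore/quencher forked duplex oligonucleotide and 2 mM ATP final. Unwinding followed kinetically by red fluorescence (ex 525, em 598 nm).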
# FEN1 inhibitor: qHTS Assay for the Inhibitors of Human Flap endonuclease 1 (FEN1); P39748; Recombinant FEN1 flap cleavage, fluorescence, 15 min; Potency, µM (highest dose often 114 µM), for the others: at the top dose activity change, negative = inhibition, hits mostly inhibitors; 390,000 tested, 0.35% active; AID 588795, 2011; also: nearly all actives have a fitted effect of over 65% in size
#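 With each library titrated from low to high concentration, compounds met 10 nM FEN1 for 15 min at room temperature before 50 nM substrate was added; readings at 0 and 15 min fed four-parameter Hill curve fits.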
# L3MBTL1 block: qHTS Assay for the Inhibitors of L3MBTL1; 230,000 tested, 0.66% active; Potency, µM (titrated, usually from 57.1 µM), without a hit: top-dose activity, negative = inhibition, actives largely listed as inhibitors; AlphaScreen L3MBTL1–H3K9me1 peptide binding; also: nearly all actives have a fitted effect of over 60% in size
#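 L3MBTL1 (50 nM) pre-complexed 30 min with biotinylated H3(1-15)K9me1 peptide (75 nM), then compounds added for 30 min at room temperature; AlphaScreen streptavidin donor/nickel chelate acceptor beads (10 ug/mL final) read after 30 min dark incubation.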
# RECQ1 inh: qHTS Assay for Inhibitors of RecQ-Like Dna Helicase 1 (RECQ1); AID 2549, 2010; ATP-dependent DNA helicase Q1 (Homo sapiens), P46063; RECQ1 DNA unwinding, red fluorescence kinetic read; 240,000 tested, 0.54% active; Potency, µM (titrated, usually from 57.3 µM), for inactives: at the top dose activity, negative = inhibition, usual class: inhibitors;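 also: plate controls were vehicle for no effect and no enzyme for full effect; nearly all actives have a fitted effect of over 30% in size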
#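 RECQ1T1 50 nM; forked duplex (20 bp + 30-nt ss tails) 200 nM, ATP 2 mM final; pH 8.0, 2 mM MgCl2, 2.5 ug/ml poly(dI-dC); 15 min compound preincubation; discontinuous kinetic read over 2 h at RT.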
# BLM helicase inh: qHTS Assay for Inhibitors of Bloom's syndrome helicase (BLM); RecQ-like DNA helicase BLM (Homo sapiens), P54132; recombinant BLM DNA unwinding, fluorescence dequenching; Potency, µM (top dose mostly 56.1 µM), without a hit: at the highest dose activity change, negative = inhibition, actives largely listed as inhibitors; 350,000 tested, 0.2% active; AID 2528, 2010;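 also: plate controls were vehicle for no effect and no enzyme for full effect; nearly all actives have a fitted effect of over 35% in size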
# The depositor's hits bear a star; i = inactive; u = inconclusive; x = no result given; [ ] = remark or other dose. Calls follow the shape of the dose curve; as a rule, active = well fitted curve in the direction sought with a large enough effect; inconclusive = small, poorly fitted or top-dose-only effect, or another doubt; inactive = no such curve, though single readings can be large; an effect the other way counts as inactive or inconclusive. Unless noted, % is scaled to controls: 0 for no effect and ±100 for the full control effect; potency is read from the fitted curve at half-maximal effect.
SMILES,WRN inhibitor,FEN1 inhibitor,L3MBTL1 block,RECQ1 inh,BLM helicase inh
CCN1/C(=C/c2ccc3cc(C)cc(C)c3[n+]2CC)Sc2cc(C)ccc21,18µM*,u,-2%,u,u
CN(C)CCOc1ncnc2c1oc1ccccc12,3%,5%,x,12%,8%
O=c1cc(-c2ccccc2)[nH]n1-c1ccccc1,-1%,u,x,x,x
COc1cc(NC(=O)CSc2ccc(-c3ccccn3)nn2)cc(OC)c1,-20%,-12%,x,x,8%
Cc1oc(C)c2c(=O)ccc3c(c12)OC(N)=C(C#N)C3c1ccc(F)cc1 (centres undefined),-34%,-22%,28µM*,-4%,6%
CCCc1nc2c(=O)n(C)c(=O)nc-2n(C)n1,-31%,-6%,u,u,2.8µM*
COc1ccc(-n2sc3c(c2=S)-c2cc(OC)ccc2NC3(C)C)cc1,-5%,-16%,32µM*,-11%,-7%
COc1cc(C=c2c3ccccc3n3c2cc(-c2ccccc2)[n+]3C)cc(OC)c1OC,-1%[11.6 µM],u,x,x,x
Cc1cccc(NC(=O)CNC(=O)c2cccc(-n3cccc3)c2)c1C,u,u,3.5µM*,x,x
CSCC[C@H](NS(=O)(=O)c1ccc(C)cc1)C(=O)N1CCC(C(=O)N[C@@H](Cc2ccccc2)C(=O)O)CC1,9%,-10%,3%,x,-2%
COc1ccc(S(=O)(=O)N2CCc3ccccc32)cc1C(=O)NCc1ccco1,u,9%,u,x,x
C/C(=N\Nc1nc2ccccc2[nH]1)c1ccc(Cl)s1,-21%,-5%,-9%,32µM*,-12%
O=C1C2CC=C(Cl)CC2C(=O)N1CCCCCCN1C(=O)C2CC=C(Cl)CC2C1=O (centres undefined),u,-22%,x,28µM*,u
Nc1ccc(S(=O)(=O)Nc2nccs2)cc1N=Nc1ccccc1[N+](=O)[O-],25µM*,50µM*,x,x,x
CCOC(=O)C1=C(Cc2ccc(Cl)cc2)C(=O)c2ccccc2C1=O,35µM*,u,x,i,-10%
CN(C)c1ccc(C=c2c3ccccc3n3c2cc(-c2ccccc2)[n+]3C)cc1,u,8.9µM*,x,x,x
COc1cccc(C2C(C#N)=C(N)OC(C(C)(C)C)=C2C#N)c1 (centres undefined),-11%,0%,-12%,i,-6%
CN(C)c1ccc(C=C2C=C(c3ccccc3)OC2=O)cc1,-15%,x,x,x,x
CCOc1ccccc1NC(=S)NNS(=O)(=O)c1c(C)cc(C)cc1C,-8%,-14%,0%,-6%,-4%
O=C1N(c2ccccc2C(F)(F)F)OC1(Cc1ccccc1)c1ccccc1 (centres undefined),2%,-21%,34%,x,x
Cc1c2oc3c(C)ccc(C(=O)N[C@@H]4C(=O)N[C@@H](C(C)C)C(=O)N5CCC[C@@H]5C(=O)N(C)CC(=O)N(C)[C@@H](C(C)C)C(=O)O[C@H]4C)c3nc-2c(C(=O)N[C@@H]2C(=O)N[C@@H](C(C)C)C(=O)N3CCC[C@@H]3C(=O)N(C)CC(=O)N(C)[C@@H](C(C)C)C(=O)O[C@H]2C)c(N)c1=O,x,x,x,2.8µM*,-18%
CCCC(C(=O)NCc1ccco1)N(C(=O)CNS(=O)(=O)c1ccc(Cl)cc1)C1CCCC1 (centres undefined),-10%,4%,-4%,-12%,-11%
Nc1ccc(O)c(C(=O)O)c1,x,x,x,7.1µM*,-13%
CCOC(=O)C1Nc2ccc(C(=O)O)cc2C2C=CCC12 (centres undefined),28µM*,20µM*,-8%[2.29 µM],x,9%

# Screening data (PubChem)
